Results from the supplement of paper PMC13380429.

Test system: Vero E6 infected with SARS-CoV-2
Test: inhibition of SARS-CoV-2 cytopathic effect; higher = more antiviral protection, active = above 15
Settings: 48 h

Measured: inhibition of SARS-CoV-2 cytopathic effect

CCCCC(=O)N(Cc1ccc(-c2ccccc2-c2nnn[nH]2)cc1)[C@H](C(=O)O)C(C)C [valsartan]
inactive: 1 nM 0.84% | 8.33 nM -1.89% | 100 nM 0.86% | 833.33 nM 0.99% | 10000 nM 0.91%

CN(C)/N=N/c1[nH]cnc1C(N)=O [dacarbazine]
inactive: 1 nM 2.03% | 8.33 nM 1.02% | 100 nM 2.4% | 833.33 nM 2.07% | 10000 nM -3.02%

NCCCC[C@H](NC(=O)[C@@H]1CCCN1C(=O)[C@@H]1CSSC[C@H](NC(=O)CNC(=O)CNC(=O)CN)C(=O)N[C@@H](Cc2ccc(O)cc2)C(=O)N[C@@H](Cc2ccccc2)C(=O)N[C@@H](CCC(N)=O)C(=O)N[C@@H](CC(N)=O)C(=O)N1)C(=O)NCC(N)=O [terlipressin]
inactive: 1 nM 2.67% | 8.33 nM 0.07% | 100 nM 0.5% | 833.33 nM -0.07% | 10000 nM 0.72%

C[C@H](NC(=O)[C@@H](O)c1cc(F)cc(F)c1)C(=O)N[C@@H]1C(=O)N(C)c2ccccc2-c2ccccc21
inactive: 1 nM -3.7% | 8.33 nM -4.79% | 100 nM -8.67% | 833.33 nM -14% | 10000 nM -7.15%

CC(C)OC(=O)[C@H](C)N[P@@](=O)(OC[C@H]1O[C@@H](n2ccc(=O)[nH]c2=O)[C@](C)(F)[C@@H]1O)Oc1ccccc1
inactive: 1 nM 2.14% | 8.33 nM -0.76% | 100 nM -2.61% | 833.33 nM -0.19% | 10000 nM 0.32%

CC(=O)N[C@H]1[C@H]([C@H](O)[C@H](O)CO)OC(C(=O)O)=C[C@@H]1NC(=N)N [zanamivir]
inactive: 1 nM 0.39% | 8.33 nM 0.16% | 100 nM -0.26% | 833.33 nM 2.6% | 10000 nM 2.28%
